# Reference: PubChem BioAssay (NCATS)
# Where “and” joins values, the source holds several entries; their conditions need not be identical. Equal entries are not always repeated. Unmarked numbers belong to inactive results. Inconclusive results are not listed. Calls of active or inactive are those of the source. Unless noted, calls follow the shape of the dose curve; as a rule, active = well fitted curve in either direction with a large enough effect (not every such curve was filed as active); inconclusive = small, poorly fitted or top-dose-only effect, or another doubt; inactive = flat fitted curve, though single readings scatter.
# What was measured:
# [1] = AP1 Signaling Pathway (AID 357);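 also: ME-180 reporter cells stimulated with EGF at its EC50 level; % is scaled to controls: 0 for no effect and ±100 for the full control effect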
# How it was run: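 A ratiometric CCF4 readout (405 nm excitation; 460 and 530 nm emission) quantified AP-1-driven beta-lactamase in ME-180 cells after 5 h with compound and EC50 EGF; AC50 values were derived for activators and inhibitors.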
# [2] = molecular target: Cytochrome P450 1A2 (Homo sapiens) (UniProt P05177); test: p450-cyp1a2 (AID 410; calls by dose curve; also: potency is read from the fitted curve at half-maximal effect;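 as to activity change, negative = inhibition: -100% = full effect of reference inhibitor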)
# How it was run: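 20nM CYP1A2 with 100uM Luciferin-ME (at Km) in 100mM KPO4; compound preincubated 10 min, NADPH regeneration added, 60 min at room temperature. Luciferin quantified by luminescence after detection reagent; normalized to 57 uM furafylline.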
# [3] = Stat Signaling Pathway (AID 446);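 also: ME-180 cervical cancer cells given 40 pM IL-6 alongside compound; SIE-controlled beta-lactamase reporter measured as 460/530 nm FRET emission ratio; % is scaled to controls: 0 for no effect and ±100 for the full control effect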
# How it was run: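 IL-6/STAT signaling read in ME-180 cells via an SIE beta-lactamase reporter. Stimulus was 40 pM IL-6 (its AC50) for 5 hrs, so both activation and inhibition register.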
# [4] = molecular target: Glucocorticoid receptor (Homo sapiens) (UniProt P04150); test: GR-GFP Redistribution (AID 450;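 active = compounds whose dose series gives a full or clear partial fitted curve of increased nuclear translocation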; also: potency is read from the fitted curve at half-maximal effect); conditions: U2OS GR-GFP nuclear translocation, laser cytometry, 2 h
# [5] = molecular target: Glucocorticoid receptor (Homo sapiens) (UniProt P04150); test: GR-EFC Redistribution (AID 451; calls by dose curve; also: potency is read from the fitted curve at half-maximal effect); conditions: CHO-K1 GR-EFC translocation, beta-gal luminescence, 2 h
# How it was run: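 Translocation of GR-ED fusion to nuclear EA restores b-gal, read by luminescence after 1 h room-temperature detection. Engineered CHO-K1 biosensor cells, 1,000/well, exposed 2 h at 37 C to titrations up to 46 uM final.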
# [6] = molecular target: Mitogen-activated protein kinase 10 (Mus musculus) (UniProt Q61831); test: JNK3 AlphaScreen Assay (AID 530);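 also: kinase came from lysate of stimulated human HepG2 cells; signal reports phosphorylation of biotinylated GST-cJun 1-79 at Ser73 with 10 µM ATP; % is scaled to controls: 0 for no effect and ±100 for the full control effect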
# How it was run: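 Compound titrations were preincubated 15 minutes at room temperature with substrate, antibody and pre-activated JNK3-containing HepG2 lysate. Reactions were started with 10 uM ATP and stopped with EDTA-containing bead buffer for AlphaScreen detection.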
# [7] = NFAT Signaling Pathway (AID 444); conditions: Jurkat NFAT-bla M1, carbachol, beta-lactamase ratio, 5 h;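 also: carbachol stimulus at about its EC50 of 1 µM final; % is scaled to controls: 0 for no effect and ±100 for the full control effect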
# How it was run: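 Read-out: CCF4 FRET ratio (460 nm/530 nm) after 1 h RT dye loading, used for %activity and AC50 from titration series. Cells: Jurkat NFAT-β-lactamase/M1 line, treated with compound plus 1 uM carbachol for 5 h, 37 °C.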
# [8] = Cell Viability - BJ (AID 421; calls by dose curve;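 also: potency is read from the fitted curve at half-maximal effect; cells exposed to compound for 40 hours at 37 °C before readout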); conditions: BJ fibroblast viability, qHTS
# How it was run: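 Quantitative HTS: ATP depletion in BJ cells after 40 hr compound exposure in complete culture medium, detected with CellTiter-Glo; AC50 from standard Hill fits.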
# [9] = Cell Viability - Hek293 (AID 427;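 active = compounds whose dose-response curve shows a full or clear partial loss of cell viability, called from curve shape rather than a numeric limit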;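 also: potency is read from the fitted curve at half-maximal effect; cells exposed to compound for 40 hours at 37 °C before reading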); conditions: qHTS
# How it was run: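 AC50 values derive from Hill-modelled concentration-response of ATP-based luminescence, normalized between DMSO-only and 100 uM tamoxifen controls. Cells were exposed in complete culture medium for 40 hr at 37 °C before detection.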
# [10] = Cell Viability - HepG2 (AID 433; calls by dose curve;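 also: potency is read from the fitted curve at half-maximal effect; potency for ATP loss meaning cytotoxicity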); conditions: qHTS
# How it was run: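 In this qHTS format, a 40 h, 37 °C compound incubation of HepG2 cells in complete medium precedes a 20 min CellTiter-Glo step at room temperature. Tamoxifen and doxorubicin serve as positive controls; Hill-equation fits yield AC50.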
# [11] = Cell Viability - MRC5 (AID 434; calls by dose curve;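 also: potency is read from the fitted curve at half-maximal effect; potency reflects cytotoxicity seen as loss of intracellular ATP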); conditions: MRC5 lung fibroblast viability, qHTS
# How it was run: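 qHTS cytotoxicity in human lung fibroblast MRC5 cells; 40 hr treatment, 37 °C; cellular ATP by luciferase luminescence; DMSO = 0%, 100 uM tamoxifen = 100% inhibition; Hill-fit AC50.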
# [12] = Cell Viability - SK-N-SH (AID 435; calls by dose curve;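 also: potency is read from the fitted curve at half-maximal effect; compound exposure lasted 40 h at 37 °C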); conditions: SK-N-SH neuroblastoma cell viability qHTS
# How it was run: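 Human neuroblastoma line, 40 h exposure at 37 °C, ATP quantified via luciferase luminescence; DMSO and 100 uM tamoxifen define 0 and 100% inhibition for AC50 fitting.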
# [13] = Cell Viability - N2a (AID 540; active = well fitted curve in the direction sought with a large enough effect; an effect the other way counts as inactive or inconclusive;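 also: plate controls were DMSO alone for no effect and tamoxifen control for full effect; nearly all actives have a fitted effect of over 45% in size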)
# How it was run: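 Mouse neuroblastoma N2a cells, 1500/well, exposed to compounds 40 h at 37 °C in complete medium. Viability measured as cellular ATP by CellTiter-Glo luminescence; AC50 from Hill fits of concentration-response.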
# [14] = Cell Viability - NIH 3T3 (AID 541; active = well fitted curve in the direction sought with a large enough effect; an effect the other way counts as inactive or inconclusive;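 also: plate controls were DMSO alone for no effect and tamoxifen positive control for full effect; nearly all actives have a fitted effect of over 25% in size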); conditions: NIH 3T3 cell viability, qHTS; activity change, negative = cytotoxicity: at 92.2 µM (top of the series)
# How it was run: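 Mouse NIH 3T3 fibroblasts, 1000 cells/well, rested 5 hr at 37 °C, then exposed to compound for 40 hr at 37 °C in complete medium. Viability read as intracellular ATP by CellTiter-Glo luminescence; AC50 from Hill-equation fits of concentration-response data.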
# [15] = Cell Viability - HUV-EC-C (AID 542; active = well fitted curve in the direction sought with a large enough effect; an effect the other way counts as inactive or inconclusive; also: % is scaled to controls: 0 for no effect and ±100 for the full control effect; nearly all actives have a fitted effect of over 35% in size)
# How it was run: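 HUV-EC-C human vascular endothelial cells, 1000/well, exposed to compound for 40 hr at 37 °C in complete medium. Intracellular ATP was read by CellTiter-Glo luminescence. AC50 came from Hill-equation fits of concentration-response data.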
# [16] = Cell Viability - SH-SY5Y (AID 544; active = well fitted curve in the direction sought with a large enough effect; an effect the other way counts as inactive or inconclusive;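 also: 0% = DMSO alone and -100% = 100 µM tamoxifen; nearly all actives have a fitted effect of over 55% in size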); conditions: SH-SY5Y neuroblastoma cell viability; viability change, negative = cytotoxic: at 92.2 µM (top of the series)
# How it was run: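 SH-SY5Y human neuroblastoma cells (1500/well) incubated 5 h, then compound-treated 40 h at 37 °C in complete medium. Viability read as intracellular ATP by CellTiter-Glo luminescence after 20 min; AC50 from Hill-equation fits of qHTS concentration-response.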
# [17] = Cell Viability - Renal Proximal Tubule (AID 545; active = well fitted curve in the direction sought with a large enough effect; an effect the other way counts as inactive or inconclusive;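 also: 0% = DMSO only and -100% = 100 µM tamoxifen; nearly all actives have a fitted effect of over 40% in size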)
# How it was run: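 In this qHTS format, normal rat kidney-derived proximal tubule cells in complete culture medium receive compound titrations, then sit 40 hours at 37 °C before luciferase-based ATP quantitation; potency is reported as AC50 from concentration-response curves.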
# [18] = Cell Viability - Jurkat (AID 426;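 active = dose-dependent loss of cell ATP signal giving a full or clear fitted curve, ranked by lower potency value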; also: potency is read from the fitted curve at half-maximal effect); conditions: qHTS
# How it was run: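 Jurkat (Clone E6-1) cells, 5000/well in complete medium, exposed to compounds for 40 hr at 37C; intracellular ATP measured by CellTiter-Glo luminescence after 20 min at room temperature. AC50 from Hill fits.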
# [19] = Cell Viability - H-4-II-E (AID 543; active = well fitted curve in the direction sought with a large enough effect; an effect the other way counts as inactive or inconclusive; also: % is scaled to controls: 0 for no effect and ±100 for the full control effect; nearly all actives have a fitted effect of over 35% in size)
# How it was run: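 Rat hepatoma H-4-II-E cells, 1500 per well, treated 40 h at 37 °C in complete medium. Cellular ATP read by CellTiter-Glo luminescence; AC50 from Hill fits of concentration-response.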
# [20] = at 17.2 µM (top of the series) unless noted
# Sequence of Glucocorticoid receptor (Homo sapiens) (P04150 whole entry, looked up, the tested form may be a part): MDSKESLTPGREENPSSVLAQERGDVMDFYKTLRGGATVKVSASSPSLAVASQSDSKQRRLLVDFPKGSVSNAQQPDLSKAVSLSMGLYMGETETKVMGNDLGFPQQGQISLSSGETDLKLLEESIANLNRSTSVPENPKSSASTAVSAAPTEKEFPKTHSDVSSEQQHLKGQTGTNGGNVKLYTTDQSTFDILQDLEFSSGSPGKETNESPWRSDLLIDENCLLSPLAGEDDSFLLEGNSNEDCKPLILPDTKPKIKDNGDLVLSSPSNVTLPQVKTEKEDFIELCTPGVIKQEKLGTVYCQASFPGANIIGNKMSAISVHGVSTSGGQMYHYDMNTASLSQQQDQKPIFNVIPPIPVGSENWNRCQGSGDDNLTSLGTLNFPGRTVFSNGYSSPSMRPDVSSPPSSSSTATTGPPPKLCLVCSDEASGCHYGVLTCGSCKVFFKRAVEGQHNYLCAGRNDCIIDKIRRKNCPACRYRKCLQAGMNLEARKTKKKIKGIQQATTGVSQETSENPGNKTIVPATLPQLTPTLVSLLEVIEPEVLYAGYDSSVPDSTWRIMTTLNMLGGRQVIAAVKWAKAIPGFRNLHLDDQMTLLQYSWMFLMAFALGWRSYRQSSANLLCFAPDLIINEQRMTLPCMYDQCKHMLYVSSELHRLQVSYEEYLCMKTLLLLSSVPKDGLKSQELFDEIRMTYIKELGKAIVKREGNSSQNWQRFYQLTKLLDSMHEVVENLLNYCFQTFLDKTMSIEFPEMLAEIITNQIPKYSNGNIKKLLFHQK
# Sequence of Cytochrome P450 1A2 (Homo sapiens) (P05177 whole entry, looked up): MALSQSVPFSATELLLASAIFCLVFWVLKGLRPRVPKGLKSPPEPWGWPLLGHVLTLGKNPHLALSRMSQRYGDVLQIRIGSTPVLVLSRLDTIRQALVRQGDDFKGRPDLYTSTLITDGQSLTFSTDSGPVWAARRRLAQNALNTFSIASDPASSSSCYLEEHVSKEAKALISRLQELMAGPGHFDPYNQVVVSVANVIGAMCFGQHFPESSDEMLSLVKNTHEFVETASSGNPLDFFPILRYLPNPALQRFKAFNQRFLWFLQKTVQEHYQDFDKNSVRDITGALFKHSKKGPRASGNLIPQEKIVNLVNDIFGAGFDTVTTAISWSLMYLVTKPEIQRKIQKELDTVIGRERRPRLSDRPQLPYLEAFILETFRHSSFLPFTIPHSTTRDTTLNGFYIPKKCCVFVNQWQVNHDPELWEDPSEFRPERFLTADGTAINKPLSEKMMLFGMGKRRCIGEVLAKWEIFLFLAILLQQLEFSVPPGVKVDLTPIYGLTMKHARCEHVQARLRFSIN
structure (smiles),measurement,setting,value
C[N+]1(C)CCC(=C(c2ccccc2)c2ccccc2)CC1,outcome,[1],inactive
same,Potency,[2],inactive
same,outcome,[3],inactive
same,Potency,[4],> 20.6 µM
same,Potency,[5],> 20.6 µM
same,Potency,[6],inactive
CC(C)(C)NC[C@H](O)COc1nsnc1N1CCOCC1,outcome,[1],inactive
same,"activity change, negative = inhibition",[7]; at 17.2 µM (top of the series),1.16% and 3.92%
same,"activity change, negative = inhibition",[7]; at 38 µM (top of the series),-1.27%
same,outcome,[3],inactive
same,Potency,[4],> 46 µM and > 20.6 µM
same,Potency,[5],> 46 µM and > 20.6 µM
CCN(CC)CCNc1ccc(CO)c2sc3ccccc3c(=O)c12,outcome,[1],inactive
same,Potency,[2],0.126 µM (active)
same,"activity change, negative = inhibition",[7]; [20],-29.8%
same,Potency,[4],> 20.6 µM
same,Potency,[5],> 20.6 µM
Cc1c(-c2ccccc2)oc2c(C(=O)OCCN3CCCCC3)cccc2c1=O,outcome,[1],inactive
same,Potency,[2],6.31 µM (active)
same,"activity change, negative = inhibition",[7]; [20],-3.52%
same,outcome,[3],inactive
same,Potency,[4],> 20.6 µM
same,Potency,[5],> 20.6 µM
COc1cc(C(=O)NCc2ccc(OCCN(C)C)cc2)cc(OC)c1OC,outcome,[1],inactive
same,Potency,[2],inactive
same,"activity change, negative = inhibition",[7]; [20],-15.8%
same,outcome,[3],inactive
same,Potency,[4],> 20.6 µM
same,Potency,[5],> 20.6 µM
same,Potency,[6],inactive
COc1ccc(C(Cl)=C(c2ccc(OC)cc2)c2ccc(OC)cc2)cc1,outcome,[1],inactive
same,Potency,[2],inactive
same,Potency,[8],> 92 µM
same,Potency,[9],> 92 µM
same,Potency,[10],> 92 µM
same,Potency,[11],> 92 µM
same,Potency,[12],> 92 µM
same,outcome,[3],inactive
same,Potency,[4],> 20.6 µM
same,Potency,[5],> 20.6 µM
same,Potency,[13],inactive
same,"activity change, negative = cytotoxicity",[14],-7.28%
same,outcome,[15],inactive
same,"viability change, negative = cytotoxic",[16],-10.7%
same,outcome,[17],inactive
O=C(CCCN1CC=C(n2c(=O)[nH]c3ccccc32)CC1)c1ccc(F)cc1,outcome,[1],inactive
same,Potency,[2],inactive
same,"activity change, negative = inhibition",[7]; [20],-14.9%
same,outcome,[3],inactive
same,Potency,[4],> 20.6 µM
same,Potency,[5],> 20.6 µM
CCOc1ccc(NC(C)=O)cc1,outcome,[1],inactive
same,Potency,[8],> 92 µM
same,Potency,[18],> 92 µM
same,Potency,[9],> 92 µM
same,Potency,[10],> 92 µM
same,Potency,[11],> 92 µM
same,Potency,[12],> 92 µM
same,"activity change, negative = inhibition",[7]; [20],3.42%
same,outcome,[3],inactive
same,Potency,[4],> 20.6 µM
same,Potency,[5],> 20.6 µM
same,Potency,[13],inactive
same,"activity change, negative = cytotoxicity",[14],-21.8%
same,outcome,[15],inactive
same,"viability change, negative = cytotoxic",[16],-11.1%
same,outcome,[17],inactive
CCCc1ncc(C[n+]2ccccc2C)c(N)n1,outcome,[1],inactive
same,Potency,[2],inactive
same,"activity change, negative = inhibition",[7]; [20],-11.4%
same,outcome,[3],inactive
same,Potency,[4],> 20.6 µM
same,Potency,[5],> 20.6 µM
Nc1ccc(C(=O)NCC(=O)O)cc1,outcome,[1],inactive
same,Potency,[2],inactive
same,"activity change, negative = inhibition",[7]; [20],3.72%
same,outcome,[3],inactive
same,Potency,[4],> 20.6 µM
same,Potency,[5],> 20.6 µM
CCCCNc1ccc(C(=O)OCCOCCOCCOCCOCCOCCOCCOCCOCCOC)cc1,outcome,[1],inactive
same,Potency,[2],inactive
same,"activity change, negative = inhibition",[7]; [20],-6.05%
same,outcome,[3],inactive
same,Potency,[4],> 20.6 µM
same,Potency,[5],> 20.6 µM
O=C1C(O)=C(O)C(=O)C(O)=C1O,outcome,[1],inactive
same,Potency,[2],inactive
same,"activity change, negative = inhibition",[7]; [20],-6.65%
same,outcome,[3],inactive
same,Potency,[4],> 20.6 µM
same,Potency,[5],> 20.6 µM
same,Potency,[6],inactive
CC(C)(C)NCC(O)COc1cccc2c1C[C@H](O)[C@H](O)C2 (stereo partly drawn),outcome,[1],inactive
same,"activity change, negative = inhibition",[7]; [20],1.44%
same,outcome,[3],inactive
same,Potency,[4],> 20.6 µM
N=C(N)N1CCc2ccccc2C1,outcome,[1],inactive
same,Potency,[2],inactive
same,"activity change, negative = inhibition",[7]; [20],-7.74%
same,outcome,[3],inactive
same,Potency,[4],> 20.6 µM
same,Potency,[5],> 20.6 µM
CC(O)Cn1cnc2c1c(=O)n(C)c(=O)n2C (stereo not drawn),outcome,[1],inactive
same,"activity change, negative = inhibition",[7]; [20],10.8%
same,outcome,[3],inactive
c1ccc(CC2=NCCN2)cc1,outcome,[1],inactive
same,"activity change, negative = inhibition",[7]; [20],-12.4%
same,outcome,[3],inactive
NCCNc1cccc2ccccc12,Potency,[8],> 92 µM
same,Potency,[10],> 92 µM
same,Potency,[11],> 92 µM
same,Potency,[12],> 92 µM
same,Potency,[13],inactive
same,"activity change, negative = cytotoxicity",[14],-24.9%
same,outcome,[15],inactive
same,outcome,[17],inactive
O=C(O)c1ccc(S(=O)(=O)N(Cl)Cl)cc1,Potency,[8],> 92 µM
same,Potency,[9],> 92 µM
same,Potency,[10],> 92 µM
same,Potency,[11],> 92 µM
same,Potency,[12],> 92 µM
same,Potency,[6],inactive
same,Potency,[13],inactive
same,"activity change, negative = cytotoxicity",[14],-11.9%
same,outcome,[15],inactive
same,Potency,[19],inactive
same,"viability change, negative = cytotoxic",[16],-7.18%
same,outcome,[17],inactive
